From PubChem BioAssay AID463173 (ICCB-Longwood Screening Facility, Harvard Medical School, 2010)
Hit rate of the full screen: of about 52,000 compounds, about 4,300 (8.3%) were called active. The sample holds actives, similar compounds and a random draw of the others, so the mix is not that of the screen. Rule as the data show it: active = survival mostly below about 52% (no sharp cut-off); inactive = mostly above about 56%.

Test system: DeltatarO mutant
Test: growth inhibition of S. aureus wild type versus tarO mutant, primary screen, teichoic acid synthesis inhibitors, RN4220, OD600 (AID 463173)
Conditions: OD600, 18 h, active compounds read low, screened at 18.75 µg/mL (by protocol)

| SMILES | survival |
| --- | --- |
| CCOc1ccc(-n2nc(CO)c(C(=O)NCc3ccc(Cl)cc3)n2)cc1 | 43% (active) |
| CCOc1ccc(C(=O)Nc2ccc(OCc3cc(=O)n4cccc(C)c4n3)cc2)cc1 | 55% (inactive) |
| Cc1ccc(C)c(N2CCN(C(=O)c3cc4ccc5cccnc5c4[nH]3)CC2)c1 | 95% (inactive) |
| COc1ccc(-c2nnn3c2nc(NCc2ccccc2)c2ccccc23)cc1 | 89% (inactive) |
| Cc1ccc(Cl)cc1-n1ncc2c(NCCC3=CCCCC3)ncnc21 | 91% (inactive) |
| Cc1cc(-c2nc3ncccc3o2)ccc1NC(=O)c1ccccc1Br | 27% (active) |
| O=C(CN1CCN(Cc2ccccc2Cl)C1=O)NCCc1ccc(Cl)cc1 | 49% (inactive) |
| O=C(c1cccn1-c1nnc(N2CCCC2)s1)N1CCN(c2ccc(Cl)cc2)CC1 | 63% (inactive) |
| COc1ccc(-c2noc(COc3cc(C)ccc3C)n2)cc1OC | -5% (active) |
| CC(=O)N1CCc2cc(S(=O)(=O)NC(CC(C)C)C(=O)Nc3ccc(C(C)C)cc3)ccc21 (stereo not drawn) | 61% (inactive) |
| O=S(=O)(c1ccccc1)c1nc(-c2cccc(Cl)c2)oc1N1CCOCC1 | 57% (inactive) |
| COc1ccc(Br)c2c1-c1nc(NC(=O)c3ccccc3SC)sc1C2 | 105% (inactive) |
| CCOC(=O)c1c(-c2cccs2)csc1NC(C)=O | 69% (inactive) |
| COc1ccc(OC)c(CNC(=O)Cc2ccc(NC(=O)N3CCCCc4ccccc43)cc2)c1 | 99% (inactive) |
| COc1ccc(-c2cc(C(F)(F)F)nc(SCC(=O)NCC(C)C)n2)cc1OC | 137% (inactive) |
| Cc1ccc(-n2ncc(C(=O)N3CCN(c4ccccn4)CC3)c2C2CCN(C(=O)OC(C)(C)C)CC2)cc1C | 72% (inactive) |
| CC(C)(C)OC(=O)N1CCC(c2c(C(=O)NCc3ccco3)cnn2-c2ccccc2Cl)CC1 | 76% (inactive) |
| Cc1oc2ccc(O)c(CN(C)Cc3ccccc3)c2c1C(=O)Nc1ccccc1 | 92% (inactive) |
| COc1cccc(OC)c1Cn1nnc2c(=O)[nH]c(C3CCN(C(=O)c4ccccc4)CC3)nc21 | 56% (inactive) |
| CCOc1ccccc1C(=O)Nc1cc(-c2nc3cccnc3s2)ccc1C | 37% (active) |

| SMILES | survival |
| --- | --- |
| N#C/C(=C\c1ccc(F)cc1)c1nc(-c2ccc(-c3ccccc3)cc2)cs1 | 69% (inactive) |
| CC(C)Oc1ccc(CNC(=O)c2ccccc2NC(=O)c2nsc3ccccc23)cc1 | 122% (inactive) |
| CCCCOc1cccc(C(=O)Nc2cc(NC(=O)c3ccco3)ccc2OC)c1 | 23% (active) |
| CC(Sc1ncc(S(=O)(=O)c2ccc(C(C)C)cc2)c(N)n1)C(=O)Nc1ccccc1 (stereo not drawn) | 60% (inactive) |
| CS(=O)(=O)c1ccc2nc(NC(=O)CN3C(=O)c4ccccc4C3=O)sc2c1 | 85% (inactive) |
| O=C(COc1ccccc1Cl)Nc1ccc(Cl)c(-c2nc3ccccc3o2)c1 | 51% (inactive) |
| CCc1ccc(CN(C(=O)c2cc(=O)c3ccc(C)cc3o2)C2CCS(=O)(=O)C2)cc1 (stereo not drawn) | 107% (inactive) |
| CCOC(=O)c1cc2c(=O)n3ccccc3nc2n(CC2CCCO2)c1=NC(=O)c1ccccc1F (stereo not drawn) | 44% (active) |
| CCCC(O)c1nc2ccccc2n1Cc1ccccc1OC (stereo not drawn) | 105% (inactive) |
| Cc1cccc(N2C(=O)C(CC(=O)Nc3cccc(F)c3)N(Cc3cccs3)C2=O)c1 (stereo not drawn) | 8% (active) |
| CCc1ccc(CNC(=O)C2CCN(c3nnc(-n4c(C)ccc4C)s3)CC2)cc1 | 86% (inactive) |
| COc1ccc(-c2noc(CCC(=O)NCc3ccc(C)cc3)n2)cc1 | 103% (inactive) |
| CCCS(=O)(=O)N1CC(=O)N(c2cccc(Cl)c2C)C(C)(C(=O)NC2CCCC2)C1 (stereo not drawn) | 99% (inactive) |
| O=C(Nc1ccc(F)c(F)c1)c1cc(S(=O)(=O)NC2CCCCCC2)ccc1F | 54% (inactive) |
| COc1ccc(C2CC(=O)N(Cc3ccc(F)cc3)c3ccccc3S2)cc1OC (stereo not drawn) | 100% (inactive) |
| Cc1ccc(/C=C/c2onc(C)c2S(=O)(=O)N2CCC(C(=O)N3CCC(N(C)C(C)C)CC3)CC2)cc1 | 67% (inactive) |
| Cc1cccc(NC(=O)Cn2c(=O)c3cccn3c3ccccc32)c1C | 43% (active) |
| CCOC(=O)Cn1c(C2CC(=O)N(c3ccc(C)cc3)C2)nc2ccccc21 (stereo not drawn) | 66% (inactive) |
| O=C(Nc1cccc(C(=O)OCc2cc(=O)n3nc(C4CC4)sc3n2)c1)c1cccc(Cl)c1 | 80% (inactive) |
| Cc1cc(C)c(S(=O)(=O)NCC(c2ccco2)S(=O)(=O)c2ccccc2)c(C)c1 (stereo not drawn) | 99% (inactive) |

| SMILES | survival |
| --- | --- |
| Cc1ccc(S(=O)(=O)c2cn(CC(=O)Nc3ccc(C)c(Cl)c3)c3ccc(C)cc3c2=O)cc1 | 96% (inactive) |
| CCOc1ccc(OCC)c(NC(=O)c2csc3c2CCCC3)c1 | -2% (active) |
| COc1cc(OC)c(C2C(C(=O)Nc3ccccc3)=C(C)Nc3ncnn32)cc1OC (stereo not drawn) | 72% (inactive) |
| CC(NC(=O)c1ccc(NC(=O)c2nsc3ccccc23)cc1)c1ccccc1 (stereo not drawn) | 84% (inactive) |
| COc1ccc(CNC(=O)Cn2nc(N3CCN(c4ccccc4)CC3)ccc2=O)c(OC)c1 | -2% (active) |
| CC(=O)NC(Cc1cccc(C)c1)C(=O)NC1CCN(c2nc(C)cc(C)c2C#N)CC1 (stereo not drawn) | 97% (inactive) |
| CC(C)N(C(C)C)S(=O)(=O)c1ccccc1 | 100% (inactive) |
| Cc1ccc(Cn2cnc3nc4c(cc3c2=O)CCCC4)cc1 | 81% (inactive) |
| CCOC(=O)c1ccc(Nc2c(-c3ccc(N(C)C)cc3)nc3nc[nH]n23)cc1 | 102% (inactive) |
| CCC1C=CCC2C(=O)N(CC(=O)NCCC3=CCCCC3)C(=O)C12 (stereo not drawn) | 73% (inactive) |
| CN(C)c1ccc(-c2nc(-c3ccco3)no2)cc1[N+](=O)[O-] | 52% (inactive) |
| CCN(c1cccc(C)c1)S(=O)(=O)c1c(C)nc2sc(C)cn2c1=O | 73% (inactive) |
| CCN(c1ccccc1)S(=O)(=O)c1nnc(NC(=O)C2CCCCC2)s1 | 48% (active) |
| c1ccc(C2=NNC(c3nc4ccccc4[nH]3)C2)cc1 (stereo not drawn) | 60% (inactive) |
| COc1ccc2oc(=O)c(C(=O)NCCc3c(C)[nH]c4ccc(C)cc34)cc2c1 | 40% (active) |
| c1nc(N2CCCC2)c2c3c(sc2n1)CCC3 | 70% (inactive) |
| Cc1ccc(NC(=O)CSc2nncn3c2cc2sccc23)cc1F | 61% (inactive) |
| Cc1ccc(Nc2c(-c3cccnc3)nc3ccc(Br)cn23)cc1 | 80% (inactive) |
